The record followed here is PubChem BioAssay.

Values without a mark were called inactive.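 Rule for the calls: active = inhibition at or above 50% relative to wild type and mutant plate controls; inactive = inhibition below 50%.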

This test can be described thus: loss of swimming-algae plug formation – whole organism, Chlamydomonas reinhardtii, WT vs cilia-less mutant, absorbance, 96-well, primary screen (AID 463189).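 Note: 0% = wild type cc124 cells in DMSO and 100% = ciliumless bld1 mutant cells.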 The note with it: Chlamydomonas reinhardtii gravitaxis, OD600 absorbance, 2 days; at 10 µM; stronger effect = higher value.
In the case of `OC[C@H]1O[C@@H](n2cnc3c(Nc4ccccc4)ncnc32)C(O)[C@H]1O` (some centres undefined), the inhibition is -0.892%. For `NC(=O)C(=O)O` the value was 0.681%.

Consider `O=C1NC(c2cccc([N+](=O)[O-])c2)=CCN1c1ccccc1O`, for which the inhibition is -0.979%.

Consider `COc1cc(CNC(=O)CCCCCCC(C)C)ccc1O`, for which the inhibition was -1.4%. For `NCCC(=O)NCCc1cnc[nH]1` the value was 3.88%; for `OCc1cc(C(O)CNCCCCCCOCCCCc2ccccc2)ccc1O` (centres undefined), 6.68%; for `Oc1cc2c(cc1O)C(c1ccccc1)CNCC2` (centres undefined), -4.78%. Next, `CC[C@@H](C)[C@H]1O[C@]2(CC[C@@H]1C)C[C@@H]1C[C@@H](C/C=C(\C)[C@@H](O[C@H]3C[C@H](OC)[C@@H](O[C@H]4C[C@H](OC)[C@@H](O)[C@H](C)O4)[C@H](C)O3)[C@@H](C)/C=C/C=C3\CO[C@@H]4[C@H](O)C(C)=C[C@@H](C(=O)O1)[C@]34O)O2`: 22.3%; `CC(=O)[C@@]1(O)CC[C@H]2[C@@H]3CCC4=CC(=O)CC[C@]4(C)[C@H]3CC[C@@]21C`: -1.04%; `CCC(=O)N1CCN(C(=O)c2ccccc2)CC1`: 0.644%.

In the case of `Cc1ccccc1/C=C/C1=NCCN1`, the inhibition was 3.42%. For `O=S(=O)(NCCNC/C=C/c1ccc(Br)cc1)c1cccc2cnccc12` the value was 19.5%; for `O=C1CCC(N2C(=O)c3ccccc3C2=O)C(=O)N1` (centres undefined), 10.8%. For `O=C(O)c1cc([N+](=O)[O-])ccc1NCCCc1ccccc1` the value was 9.38%.

The inhibition is the drop in the measured response relative to a control, in per cent.
